The record followed here is PubChem BioAssay (NCATS).

Each structure is given as a SMILES string. Values joined by “and” are separate entries in the source; they are usually repeats but may differ in a detail not shown here. Identical values can stand only once. Inconclusive results are not listed. Active and inactive are the calls of the source. Unless noted, the call rests on the fitted dose curve.

Test [1] concerns the target Vitamin D3 receptor (Homo sapiens) (UniProt P11473). Briefly: qHTS assay for small molecule antagonists of vitamin D receptor signaling (AID 588541).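 Further: receptor activated by calcitriol during compound treatment; series mostly up to about 77 µM; on the % scale 0 is the no-effect control and ±100 the full control effect.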 The essentials:
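VDR-UAS-bla HEK293T cells in 2% charcoal-stripped FBS were stimulated with 1-alpha,25-dihydroxyvitamin D3 (3 nM final) plus compound for 16 h at 37 C. The beta-lactamase CCF4 readout was normalized to 50 nM agonist and DMSO, and Hill fits gave IC50.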

For test [2] the target is unchanged. Briefly: qHTS assay for small molecule agonists of vitamin D receptor signaling (AID 588543).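 Further: 0% = DMSO basal and 100% = reference agonist control.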 The method, boiled down: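 Measured: β-lactamase reporter activity (CCF4, 405 nm excitation, 460/530 nm emission) in HEK293T VDR-UAS-bla cells after 16 h compound exposure at 37 °C. Normalization against 50 nM 1α,25-dihydroxyvitamin D3 and DMSO; Hill-fit EC50.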
In test [3] the target is Thyroid hormone receptor beta (Homo sapiens) (UniProt P10828). Briefly: qHTS assay for small molecule agonists of thyroid hormone receptor beta signaling (AID 588545).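 Further: 0% = DMSO only and 100% = 10 nM T3.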 The method, boiled down:
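Efficacy and EC50 values derive from Hill fits of qHTS titration data, normalized to 10 nM T3 and DMSO-only wells. HEK 293 reporter cells were stimulated for 18 hrs at 37 C, with beta-lactamase activity measured by CCF4 fluorescence.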

The nature of test [4]: qHTS assay for small molecule antagonists of retinoid X receptor alpha signaling (AID 588546; active means well fitted inhibition curve with a large enough effect in the signal ratio, with a control signal flat, not every such curve was filed as active; the % refers to the signal ratio;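 further: cells stimulated with 9-cis-retinoic acid as agonist; on the % scale 0 is the no-effect control and ±100 the full control effect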). Conditions: HEK293T RXRa-UAS-bla, beta-lactamase ratio, antagonist mode; measured here: W530 green channel, cytotoxicity proxy. The essentials:
(§1)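 Beta-lactamase reporter inhibition, read as CCF4 fluorescence ratio (ex 405, em 460/530 nm) after 2 h at RT. HEK293T UAS-bla cells, 2500/well, were stimulated with 9-cis-RA at 500 or 100 nM final alongside test compound for 18 h at 37 C.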
For orientation: Quantitative high-throughput screening tests each substance at several concentrations.

Test [5] has as its target Retinoic acid receptor RXR-alpha (Homo sapiens) (UniProt P19793). The description is as above. To be noted: HEK293T RXRa-UAS-bla, beta-lactamase ratio, antagonist mode. The essentials:
as §1

For test [6], the target named is Thyroid hormone receptor beta (Homo sapiens) (UniProt P10828). Briefly: qHTS assay for small molecule antagonists of thyroid hormone receptor beta signaling (AID 588547; active means well fitted inhibition curve with a large enough effect in the signal ratio, with a control signal flat, not every such curve was filed as active; the % refers to the signal ratio;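 further: cells stimulated with 0.4 nM T3 agonist during compound exposure; series mostly up to about 77 µM; on the % scale 0 is the no-effect control and ±100 the full control effect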). Conditions: TR-UAS-bla HEK293, beta-lactamase ratio, antagonist mode, 18 h. The essentials: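 TR-UAS-bla GripTite HEK293 cells in 2% charcoal/dextran FBS medium; compounds 0.59 nM to 92 uM with T3 at 0.4nM final, 18 h at 37 C. Beta-lactamase read by CCF4 fluorescence (460/530 nm); Hill fits gave IC50 and efficacy.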
Thyroid hormone receptor beta (Homo sapiens), sequence (P10828 whole entry, looked up): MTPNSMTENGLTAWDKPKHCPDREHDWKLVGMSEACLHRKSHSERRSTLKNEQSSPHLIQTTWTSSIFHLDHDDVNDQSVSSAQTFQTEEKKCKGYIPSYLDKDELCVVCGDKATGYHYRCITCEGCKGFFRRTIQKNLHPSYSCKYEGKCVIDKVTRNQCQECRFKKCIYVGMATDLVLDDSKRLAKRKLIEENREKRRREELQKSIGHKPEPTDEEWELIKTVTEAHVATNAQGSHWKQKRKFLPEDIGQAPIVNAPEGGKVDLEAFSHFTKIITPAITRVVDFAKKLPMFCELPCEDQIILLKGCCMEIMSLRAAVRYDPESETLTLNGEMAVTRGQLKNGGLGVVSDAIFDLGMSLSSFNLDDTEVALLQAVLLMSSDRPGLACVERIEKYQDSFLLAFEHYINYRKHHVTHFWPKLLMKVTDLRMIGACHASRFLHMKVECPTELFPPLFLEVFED

A short description of test [7]: qHTS assay for small molecule agonists of the antioxidant response element (ARE) signaling pathway (AID 651741; active means well fitted activation curve with a large enough effect in the signal ratio; the % refers to the signal ratio; further: potency means the concentration at half of the fitted maximal effect; on activation: % of control where 0% means no effect). The method, boiled down:
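CellSensor ARE-bla HepG2 cells (2,000/well) carrying ARE-driven beta-lactamase, exposed 16 h at 37 C. LiveBLAzer B/G FRET substrate added for 2 h at room temperature; fluorescence intensity read.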

A short description of test [8]: qHTS assay for small molecule activators of the p53 signaling pathway (AID 651743; active means well fitted activation curve with a large enough effect in the signal ratio, not every such curve was filed as active; the % refers to the signal ratio; further: series mostly up to about 92 µM; % of control where 0% means no effect). To be noted: HCT-116 p53RE-bla, beta-lactamase FRET ratio, 16 h; activation: stronger effect = higher value. The method, boiled down:
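p53RE-bla HCT-116 cells carrying a beta-lactamase reporter under p53 response elements were exposed to compounds for 16 hours at 37 C. Reporter activity read as fluorescence after 2 hours at room temperature with LiveBLAzer B/G FRET substrate.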

A short description of test [9]: qHTS assay for small molecule agonists of retinoid X receptor alpha signaling (AID 588544). Further: potency means the concentration at half of the fitted maximal effect.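 On activation: 0% = DMSO basal wells and 100% = reference agonist.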 Conditions: HEK293T RXRa-UAS-bla, beta-lactamase reporter, 18 h; 530 nm emission.
Test [10] deals with Retinoic acid receptor RXR-alpha (Homo sapiens) (UniProt P19793). Described as above.
Retinoic acid receptor RXR-alpha (Homo sapiens), sequence (P19793 whole entry, looked up): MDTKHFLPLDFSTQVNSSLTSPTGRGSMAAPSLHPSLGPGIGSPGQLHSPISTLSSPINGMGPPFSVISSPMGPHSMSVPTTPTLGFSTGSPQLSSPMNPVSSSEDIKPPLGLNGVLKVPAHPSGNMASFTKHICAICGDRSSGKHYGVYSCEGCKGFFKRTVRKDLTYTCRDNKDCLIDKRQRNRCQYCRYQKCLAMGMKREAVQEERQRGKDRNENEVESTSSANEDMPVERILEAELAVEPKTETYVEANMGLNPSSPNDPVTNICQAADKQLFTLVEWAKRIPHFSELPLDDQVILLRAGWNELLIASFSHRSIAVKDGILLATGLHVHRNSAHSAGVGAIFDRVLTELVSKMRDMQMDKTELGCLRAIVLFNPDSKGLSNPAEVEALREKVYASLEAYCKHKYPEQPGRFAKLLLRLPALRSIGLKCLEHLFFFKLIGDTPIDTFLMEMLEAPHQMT
Test [11] deals with Voltage-gated inwardly rectifying potassium channel KCNH2 (Homo sapiens) (UniProt Q12809). Briefly: qHTS Assay for Small Molecule Inhibitors of the Human hERG Channel Activity (AID 588834; active means well fitted curve in the direction sought with a large enough effect; an effect the other way counts as inactive or inconclusive;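 further: top concentration of the series differs between compounds; on the % scale 0 is the no-effect control and ±100 the full control effect; lower thallium flux fluorescence means stronger hERG block; nearly all actives have a fitted effect of over 50% in size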). The method, boiled down:
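Blockade is seen as reduced FluxOR thallium-flux fluorescence in U2OS cells expressing hERG from a BacMam construct, in Opti-MEM with 2% FCS. Concentration-response data fitted to the Hill equation for AC50.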

Test [12] concerns the target Luciferin 4-monooxygenase (Photinus pyralis) (UniProt P08659). Briefly: Biochemical firefly luciferase enzyme assay for NPC (AID 624030; active means well fitted curve in the direction sought with a large enough effect; an effect the other way counts as inactive or inconclusive;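 further: purified P. pyralis luciferase at 10 nM with luciferin and ATP substrate; series mostly up to about 59 µM; 0% = DMSO and -100% = full luciferase inhibition by PTC124 control; nearly all actives have a fitted effect of over 70% in size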). The essentials:
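Purified P. pyralis luciferase at 10 nM in 50 mM Tris Acetate (final), luminescence read within 5 minutes of enzyme addition to compounds. Activity normalised to PTC124 versus DMSO; concentration-response curves classed by r2, magnitude and activity.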

Test [13] can be described thus: S16 Schwann cell viability assay (CellTiter-Glo assay) (AID 624031; active means well fitted curve in the direction sought with a large enough effect; an effect the other way counts as inactive or inconclusive;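 further: series mostly up to about 58 µM; plate controls were DMSO-treated cells for no effect and cell-free wells for full effect; nearly all actives have a fitted effect of over 70% in size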). The method, boiled down:
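This viability control uses native rat S16 Schwann cells grown in DMEM plus 10% FBS. After a 24 h compound treatment at 37 °C, CellTiter-Glo luminescence reports ATP content, scaled against DMSO-treated and cell-free wells.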
A general note: ATP-based viability assays read luminescence as a measure of living cells.

A short description of test [14]: S16 Schwann cell PMP22 intronic element firefly luciferase assay (AID 624032; active means well fitted curve in the direction sought with a large enough effect; an effect the other way counts as inactive or inconclusive;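 further: series mostly up to about 58 µM; plate controls were DMSO for no effect and PTC124 positive control mean for full effect; nearly all actives have a fitted effect of over 30% in size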). The essentials: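 Rat S16 Schwann cells stably carrying firefly luciferase driven by a PMP22 intronic element, in 10% FBS, treated 24 h at 37 C. ONE-Glo luminescence normalized to PTC124 control and DMSO (0%); curves classed by r2, magnitude and activity.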
Test [15] is described as follows: S16 Schwann cell PMP22 intronic element beta-lactamase assay (AID 624044).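 Further: 0% = DMSO and -100% = potassium clavulanate positive control; nearly all actives have a fitted effect of over 15% in size.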 The essentials:
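Rat S16 Schwann cells with beta-Lac driven by a PMP22 intronic element, compound-treated 24 h at 37 °C. LiveBLAzer FRET B/G read: 460 nm normalized to potassium clavulanate vs DMSO; 535 nm FRET as viability; concentration-effect curves classified.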

The nature of test [16]: qHTS of Trypanosoma Brucei Inhibitors: LOPAC Validation (AID 624147; active means well fitted curve in the direction sought with a large enough effect; an effect the other way counts as inactive or inconclusive; further: 0% is about no effect). The essentials: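 Screened from lowest to highest concentration, compounds were pinned into TbPYK/substrate mixtures, and ADP (130 uM final) was added. Plates sat at room temperature for 45 min prior to Kinase-Glo Plus detection by luminescence.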
Test [17] addresses Glucagon-like peptide 1 receptor (Homo sapiens) (UniProt P43220). Briefly: qHTS of GLP-1 Receptor Agonists: LOPAC Validation (AID 624148; active means well fitted curve in the direction sought with a large enough effect; an effect the other way counts as inactive or inconclusive;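 further: 0% is about no effect; higher luminescence signal means agonism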). The essentials:
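HEK293 cells stably co-expressing GLP-1R and a cAMP-responsive luciferase reporter, plated 12 hours before compound, then incubated 4-6 hr at 37 deg C. Luminescence read 12 min after detection reagent.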

Test [18] is described as follows: qHTS of Nrf2 Activators: LOPAC Validation (AID 624149; active means well fitted curve in the direction sought with a large enough effect; an effect the other way counts as inactive or inconclusive; further: 0% is about no effect). The method, boiled down: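 Luminescence read-out of ARE-luciferase activation: AREc32_Fluc cells treated with compounds for 24 hr at 37 deg C, then lysed with Steady-Glo for 30 min at room temperature before reading.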
Test [19] in a line: HTS Assay for Allosteric Antagonists of the Human D2 Dopamine Receptor: Hit Validation in HTRF (AID 624455; active means well fitted curve in the direction sought with a large enough effect; an effect the other way counts as inactive or inconclusive;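 further: stable D1 dopamine receptor cell line scored for blocking the D1 response; on the % scale 0 is the no-effect control and ±100 the full control effect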). The essentials: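 First, antagonism was screened by calcium flux in a force-coupled, inducible Hek293 Trex D2 line challenged with EC80 dopamine. Hits then went into an HTRF assay in cells stably expressing D1, testing inhibition of the D1 response.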
For orientation: Time-resolved FRET reads energy transfer from a long-lived donor to a nearby acceptor.

Voltage-gated inwardly rectifying potassium channel KCNH2 (Homo sapiens), sequence (Q12809 whole entry, looked up): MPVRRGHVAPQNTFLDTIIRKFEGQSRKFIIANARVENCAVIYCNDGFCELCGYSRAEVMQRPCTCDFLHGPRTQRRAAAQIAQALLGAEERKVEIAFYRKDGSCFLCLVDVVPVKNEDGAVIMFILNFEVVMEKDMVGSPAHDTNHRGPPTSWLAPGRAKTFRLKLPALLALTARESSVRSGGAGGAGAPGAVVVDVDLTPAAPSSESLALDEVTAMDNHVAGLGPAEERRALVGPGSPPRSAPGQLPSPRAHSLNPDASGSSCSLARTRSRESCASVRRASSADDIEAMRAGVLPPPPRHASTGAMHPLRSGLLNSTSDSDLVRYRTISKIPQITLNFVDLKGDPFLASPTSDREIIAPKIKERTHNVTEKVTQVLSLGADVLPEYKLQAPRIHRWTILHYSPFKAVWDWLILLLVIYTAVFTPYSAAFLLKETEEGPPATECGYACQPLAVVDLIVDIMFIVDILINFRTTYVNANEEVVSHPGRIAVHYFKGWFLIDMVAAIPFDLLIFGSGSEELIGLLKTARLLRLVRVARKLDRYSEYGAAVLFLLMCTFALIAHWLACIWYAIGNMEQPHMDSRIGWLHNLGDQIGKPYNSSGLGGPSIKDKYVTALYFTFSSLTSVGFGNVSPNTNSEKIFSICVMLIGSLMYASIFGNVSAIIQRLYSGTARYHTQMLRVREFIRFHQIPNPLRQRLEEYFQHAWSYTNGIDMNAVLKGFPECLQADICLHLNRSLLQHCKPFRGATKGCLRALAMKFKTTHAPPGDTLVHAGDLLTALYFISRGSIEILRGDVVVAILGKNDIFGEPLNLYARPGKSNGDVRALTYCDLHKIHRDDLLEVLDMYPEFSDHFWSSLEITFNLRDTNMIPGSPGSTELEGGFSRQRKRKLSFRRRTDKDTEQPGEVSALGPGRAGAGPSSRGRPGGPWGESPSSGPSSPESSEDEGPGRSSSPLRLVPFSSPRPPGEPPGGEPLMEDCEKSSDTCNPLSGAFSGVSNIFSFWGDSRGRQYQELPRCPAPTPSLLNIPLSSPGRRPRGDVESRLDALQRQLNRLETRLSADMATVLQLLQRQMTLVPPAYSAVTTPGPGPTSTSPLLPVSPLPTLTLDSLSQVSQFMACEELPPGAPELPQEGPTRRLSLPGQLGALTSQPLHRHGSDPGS
Vitamin D3 receptor (Homo sapiens), sequence (P11473 whole entry, looked up): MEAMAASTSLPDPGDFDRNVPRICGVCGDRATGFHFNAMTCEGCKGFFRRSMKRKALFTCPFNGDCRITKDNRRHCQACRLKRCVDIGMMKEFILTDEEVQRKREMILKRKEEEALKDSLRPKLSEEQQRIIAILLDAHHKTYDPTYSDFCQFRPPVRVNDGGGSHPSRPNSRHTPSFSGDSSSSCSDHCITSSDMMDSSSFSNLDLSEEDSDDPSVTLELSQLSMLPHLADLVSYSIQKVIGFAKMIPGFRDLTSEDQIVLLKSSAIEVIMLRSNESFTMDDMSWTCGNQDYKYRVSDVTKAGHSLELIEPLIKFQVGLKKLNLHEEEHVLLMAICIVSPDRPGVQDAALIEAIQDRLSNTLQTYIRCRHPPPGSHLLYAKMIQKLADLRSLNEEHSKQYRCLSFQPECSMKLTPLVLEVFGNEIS
Luciferin 4-monooxygenase (Photinus pyralis), sequence (P08659 whole entry, looked up): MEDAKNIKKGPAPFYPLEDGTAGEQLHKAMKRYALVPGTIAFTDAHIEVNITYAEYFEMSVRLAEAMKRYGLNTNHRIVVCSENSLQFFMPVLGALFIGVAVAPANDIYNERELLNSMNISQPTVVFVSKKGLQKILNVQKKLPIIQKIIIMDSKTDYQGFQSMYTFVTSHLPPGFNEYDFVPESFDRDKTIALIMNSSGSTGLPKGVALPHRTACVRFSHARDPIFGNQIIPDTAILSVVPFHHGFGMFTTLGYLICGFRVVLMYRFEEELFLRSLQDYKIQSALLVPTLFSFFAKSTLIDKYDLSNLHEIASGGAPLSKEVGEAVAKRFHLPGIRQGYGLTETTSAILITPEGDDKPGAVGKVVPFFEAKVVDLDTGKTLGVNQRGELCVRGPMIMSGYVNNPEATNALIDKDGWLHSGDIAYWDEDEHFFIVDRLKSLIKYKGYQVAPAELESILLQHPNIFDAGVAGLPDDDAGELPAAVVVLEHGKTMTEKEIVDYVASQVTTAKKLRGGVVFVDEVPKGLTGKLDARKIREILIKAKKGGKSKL
Glucagon-like peptide 1 receptor (Homo sapiens), sequence (P43220 whole entry, looked up): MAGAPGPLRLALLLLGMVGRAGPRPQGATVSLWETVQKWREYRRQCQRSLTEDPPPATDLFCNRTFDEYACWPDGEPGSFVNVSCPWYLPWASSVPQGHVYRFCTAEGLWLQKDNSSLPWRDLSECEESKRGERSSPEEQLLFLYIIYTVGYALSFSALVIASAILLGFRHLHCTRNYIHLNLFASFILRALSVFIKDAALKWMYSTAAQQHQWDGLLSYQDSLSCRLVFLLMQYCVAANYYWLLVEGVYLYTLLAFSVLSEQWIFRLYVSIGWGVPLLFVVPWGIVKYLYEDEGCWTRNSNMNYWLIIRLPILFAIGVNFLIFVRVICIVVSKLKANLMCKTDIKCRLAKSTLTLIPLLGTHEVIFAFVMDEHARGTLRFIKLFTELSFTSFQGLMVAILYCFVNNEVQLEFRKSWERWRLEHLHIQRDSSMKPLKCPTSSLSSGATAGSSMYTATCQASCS

Turning to `COC1=CC(=O)O[C@@H](/C=C/c2ccccc2)C1`, the Potency result in [1] is “inactive”. Further, the outcome in [2] and in test [3] was inactive. In addition, the max response in [4] was 0.406%; in [5], 18.3% (inactive). In addition, in test [6], the activity change % (negative = inhibition) was -5.64% (inactive). In test [7], the Potency was 5.31 µM (active). Besides, the activation in test [8] is -5.52% (inactive).

Turning to `CC(C)CCON=O`, the Potency entry in test [1], in test [10], in [11], in test [12], in [13] and in test [14] was “inactive” in each case. Further, the molecule was classed as inactive in test [2] and in [3]. Further, in [9], the max response was determined as 4.6%. The activity change % (negative = inhibition) in test [6] is -6.62% (inactive). The activation in [8] was -3.9% (inactive).

Regarding `C[C@]12CCC(=O)C[C@@H]1CC[C@@H]1[C@@H]2CC[C@]2(C)[C@@H](O)CC[C@@H]12`, the Potency entry in [1], in test [11], in test [12] and in test [13] was “inactive” each time. In addition, the result in test [2] and in test [3] was inactive. The max response in test [9] is 21%; in [4], 16.7%; in test [5], -6.47% (inactive). For the same molecule, the Potency was 7.94 µM (active) in test [10] and 24.3 µM (active) in test [7]. Besides, the activity change % (negative = inhibition) in test [6] is 2.39% (inactive). Besides, the activation in test [8] is -3.4% (inactive) and -1.57% (inactive).

On to `ClC(Cl)(Cl)Cl`, for which the Potency entry in [1], in [10], in [11], in [12], in [13] and in test [14] was “inactive” each time. Further, the Potency result in [15] and in test [7] was “inactive” each time. The call in test [2] and in test [3] was inactive. For the same molecule, the max response in test [9] was -19.2% and -11.8%; in [4], -0.129%; in test [5], 1.39% (inactive). The activity change % (negative = inhibition) in [6] was -13.7% (inactive) and 5.43% (inactive). For the same molecule, in test [8], the activation is -0.523% (inactive) and 1.98% (inactive).

Consider `S=C=S`, for which the Potency result in test [1], in [10], in test [11], in [12], in [13] and in test [14] was “inactive” throughout. Moreover, the Potency entry in test [15] and in test [7] was “inactive” each time. Also, the molecule was classed as inactive in test [2] and in [3]. In addition, the max response in test [9] was -8.91%; in test [4] it was -8.84%; in test [5], 10.2% (inactive). Further, the activity change % (negative = inhibition) in test [6] was 5.87% (inactive). For the same molecule, the activation in [8] was -0.789% (inactive).

Turning to `NNC(N)=O`, the Potency result in test [1], in test [10], in [11], in test [16], in [18] and in [19] was “inactive” throughout. In addition, the molecule was called inactive in test [2], in [3] and in test [17]. For the same molecule, in test [9], the max response is -3.29%. The activity change % (negative = inhibition) in [6] was -12% (inactive).

Regarding `O=C(O)C(Cl)(Cl)Cl`, the Potency entry in test [1], in [10], in [11], in [12], in test [13] and in test [14] was “inactive” in each case. Further, the Potency result in test [7] was “inactive”. For the same molecule, the molecule was called inactive in test [2] and in test [3]. Besides, the max response in test [9] is -1.61% and -5.9%; in test [4] it was -1.09%; in test [5] it was -6.5% (inactive). In [6], the activity change % (negative = inhibition) is 2.2% (inactive) and 9.95% (inactive). In addition, in test [8], the activation was 0.586% (inactive) and -1.1% (inactive).
